Assay [1] is described as follows: compound effects on lung adenocarcinoma cell viability – A549, calcein-AM fluorescence, 48 h, basal, profiling panel (AID 1162). Also: test concentration not given here. The conditions noted are these: higher = more signal.
Assay [2] can be described thus: compound effects on differentiated 3T3-L1 adipocyte viability – cell-based, 3T3-L1 adipocytes, calcein-AM fluorescence, 48 h, basal, profiling panel (AID 1163). Also: test concentration not given here. The conditions noted are these: 3T3-L1 adipocytes viability, higher = more signal.
Assay [3] in a line: compound effects on hepatocellular carcinoma cell viability – HepG2, calcein-AM fluorescence, 48 h, basal, profiling panel (AID 1164). Also: test concentration not given here. The conditions noted are these: higher = more signal.
Assay [4] in a line: compound effects on multiple myeloma cell viability – MM1S, calcein-AM fluorescence, 48 h, basal, profiling panel (AID 1165).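 Also: viability of MM1S multiple myeloma cells under basal unstimulated conditions; test concentration not given here.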 To be noted: higher = more signal.
The nature of assay [5]: calcein-AM signal in unstimulated myeloma cells – cell-based, calcein-AM fluorescence, 48 h, PK04 Diversity Set, profiling panel (AID 1166).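 Also: cells grown under basal conditions without added stimulus; test concentration not given here.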 To be noted: RPMI8226 myeloma viability, higher = more signal.
Assay [6] is described as follows: JC-1 mitochondrial signal, unstimulated HepG2 cells – cell-based, JC-1 fluorescence, 24 h, 100 nL compound, profiling panel (AID 1167). Also: test concentration not given here. The conditions noted are these: HepG2 mitochondrial potential, higher = more signal.
Assay [7] in a line: JC-1 mitochondrial signal, unstimulated adipocytes – cell-based, JC-1 fluorescence, 3T3-L1 adipocytes, 24 h, 100 nL compound, profiling panel (AID 1168). Also: test concentration not given here. To be noted: JC-1 mitochondrial fluorescence, higher = more signal, called active from +8 up or from −8 down.
The nature of assay [8]: JC-1 mitochondrial signal, unstimulated myeloma cells – cell-based, JC-1 fluorescence, RPMI8226, 24 h, 100 nL compound, profiling panel (AID 1169). Also: test concentration not given here. To be noted: JC-1 mitochondrial potential fluorescence, higher = more signal.
Assay [9] in a line: JC-1 mitochondrial signal, unstimulated MM1S myeloma – cell-based, JC-1 fluorescence, 24 h, 100 nL compound, profiling panel (AID 1170). Also: test concentration not given here. To be noted: MM1S mitochondrial potential, higher = more signal.
A short description of assay [10]: resazurin metabolic signal in A549 cells – cell-based, resazurin fluorescence, 24 h, PK04 Diversity Set, profiling panel (AID 1171). Also: test concentration not given here. To be noted: A549 viability, higher = more signal, called active from +8 up or from −8 down.
Assay [11] in a line: resazurin metabolic signal in HepG2 cells – cell-based, resazurin fluorescence, 24 h, PK04 Diversity Set, profiling panel (AID 1172). Also: test concentration not given here. The conditions noted are these: HepG2 viability, higher = more signal.
Assay [12] can be described thus: budding yeast growth changes without added modifier – OD600, strain BY4716, 24 h, basal condition, primary screen (AID 1173). The conditions noted are these: S. cerevisiae BY4716 growth, OD600, 24 h; higher = more signal, called active from +8 up or from −8 down.
The nature of assay [13]: viability profiling in MM1S myeloma cells – cell-based, resazurin fluorescence, basal, 24 h, PK04 Diversity Set, profiling panel (AID 1174). Also: test concentration not given here. To be noted: higher = more signal, called active from +8 up or from −8 down.
In assay [14] the target is Dihydroorotate dehydrogenase (quinone), mitochondrial (Plasmodium falciparum (isolate 3D7)) (UniProt Q08210). The assay is described as follows: inhibition of P. falciparum DHODH – biochemical, C-terminal His tag, absorbance 600 nm, primary screen (AID 1175).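 Also: recombinant parasite enzyme with a five histidine tag at its C terminus; test concentration not given here.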 To be noted: PfDHODH enzyme, DCIP absorbance 600 nm; higher = more signal, called active from +8 up or from −8 down.
Dihydroorotate dehydrogenase (quinone), mitochondrial (Plasmodium falciparum (isolate 3D7)), sequence (Q08210 whole entry, looked up): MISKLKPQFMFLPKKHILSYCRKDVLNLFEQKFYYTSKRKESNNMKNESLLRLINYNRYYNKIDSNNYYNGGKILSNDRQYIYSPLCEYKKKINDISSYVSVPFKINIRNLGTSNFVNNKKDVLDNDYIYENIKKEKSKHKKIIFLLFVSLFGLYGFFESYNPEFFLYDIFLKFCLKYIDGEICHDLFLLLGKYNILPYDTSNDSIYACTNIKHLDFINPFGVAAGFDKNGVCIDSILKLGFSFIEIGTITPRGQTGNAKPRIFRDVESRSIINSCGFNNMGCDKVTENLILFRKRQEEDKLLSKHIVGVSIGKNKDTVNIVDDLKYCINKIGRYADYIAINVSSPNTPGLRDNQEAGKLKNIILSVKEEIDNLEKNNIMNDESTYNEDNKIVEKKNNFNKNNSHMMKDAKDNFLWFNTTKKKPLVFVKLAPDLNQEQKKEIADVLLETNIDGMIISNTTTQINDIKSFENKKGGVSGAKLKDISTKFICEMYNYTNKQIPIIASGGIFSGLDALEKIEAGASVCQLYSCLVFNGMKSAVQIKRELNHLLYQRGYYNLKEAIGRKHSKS

Assay [15] in a line: inhibition of PAO1 biofilm formation – strain PAO1, LB-PBS medium, absorbance 600 nm, primary screen (AID 1176). Also: test concentration not given here. The conditions noted are these: P. aeruginosa PAO1 growth/biofilm, A600, 12 h; higher = more signal.
The nature of assay [16]: growth modulation of vineyard yeast isolate – strain RM11-1a, OD600, basal, 24 h, primary screen (AID 1177).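 Also: cultures grown under basal conditions with no added stressor; test concentration not given here.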 To be noted: S. cerevisiae RM11-1a growth, OD600, 24 h; higher = more signal, called active from +8 up or from −8 down.
The nature of assay [17]: growth of efflux-deficient E. coli DRC39 – strain DRC39, OD650, 24 h, E. coli filamentation inducers, primary screen (AID 1178).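 Also: growth measured as culture turbidity by optical density at 650 nm; test concentration not given here.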 The conditions noted are these: E. coli DRC39 acrAB, higher = more signal, called active from +8 up or from −8 down.
A short description of assay [18]: growth of efflux-deficient E. coli DRC39 – strain DRC39, OD650, 48 h, E. coli filamentation inducers, primary screen (AID 1179).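 Also: screen aims at cell division blockers that make cells filament.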 To be noted: E. coli DRC39 delta-acrAB growth, higher = more signal, called active from +8 up or from −8 down.
Assay [19] in a line: viability profiling in RPMI8226 myeloma cells – cell-based, resazurin fluorescence, basal, 24 h, PK04 Diversity Set, profiling panel (AID 1180).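 Also: RPMI8826 multiple myeloma cell line at 5000 cells per well; test concentration not given here.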 The conditions noted are these: higher = more signal.
For assay [20], the target named is E3 ubiquitin-protein ligase XIAP (Homo sapiens) (UniProt P98170). The assay is described as follows: small molecules binding XIAP protein – biophysical, small-molecule microarray, fluorescence 635 nm, primary screen (AID 1181).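 Also: score merges 667 nm emission and signal to noise over triplicate slides.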 The conditions noted are these: higher = more signal.
E3 ubiquitin-protein ligase XIAP (Homo sapiens), sequence (P98170 whole entry, looked up): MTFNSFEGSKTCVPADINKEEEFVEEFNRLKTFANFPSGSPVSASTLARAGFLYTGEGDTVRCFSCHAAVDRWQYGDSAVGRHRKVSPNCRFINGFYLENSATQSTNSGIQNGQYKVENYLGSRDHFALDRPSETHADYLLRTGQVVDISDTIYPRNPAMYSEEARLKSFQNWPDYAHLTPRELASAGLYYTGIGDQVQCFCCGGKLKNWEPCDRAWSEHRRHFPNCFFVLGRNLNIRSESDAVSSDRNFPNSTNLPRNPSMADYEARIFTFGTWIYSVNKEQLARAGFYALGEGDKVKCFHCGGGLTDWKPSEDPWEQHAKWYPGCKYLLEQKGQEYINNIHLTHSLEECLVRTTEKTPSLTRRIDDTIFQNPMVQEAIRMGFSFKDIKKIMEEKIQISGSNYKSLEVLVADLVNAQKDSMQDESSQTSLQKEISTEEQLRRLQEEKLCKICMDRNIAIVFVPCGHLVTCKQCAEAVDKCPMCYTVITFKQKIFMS

The values below come from PubChem BioAssay.

Calls of active or inactive are those of the source. Unless noted, no rule for the calls is given here.

Regarding `Cc1ccc(S[C@]2(C(=O)NCC(C)C)CC(=O)N(Cc3ccccc3)[C@@H]2c2ccc(CO)cc2I)cc1`, the z-score in assay [1] was 0.715; in assay [2] it was 0.752; in [3], 0.38; in assay [4], -2.1; in [5], -2.73; in assay [6] it was -0.329. For the same compound, the z-score in assay [7] is -1.23 (inactive); in assay [8], -0.813; in [9], -0.528; in assay [10], 0.999 (inactive); in [11] it was -0.629; in assay [12], -1.51 (inactive). Besides, the z-score in [13] was -1.73 (inactive); in [15] it was 0.282 (inactive); in assay [16], 0.341 (inactive); in assay [17] it was -0.0655 (inactive); in [18] it was -0.553 (inactive); in assay [19], -1.89. Also, the values for the composite z-score in assay [14] and in assay [20] were 0.47 (inactive) and 0.0583, respectively.

On to `CCOC(=O)C1=C[C@@H](CC)N(S(=O)(=O)c2ccc(C)cc2)[C@H]1c1ccccc1`, for which the z-score is -0.934 in assay [1]; -0.167 in [2]; -0.342 in assay [3]; -0.922 in assay [4]; -1.37 in assay [5]; -0.378 in [6]. Moreover, the z-score in [7] is -1.31 (inactive); in assay [8], 0.649; in [9] it was -0.894; in [10], 1.46 (inactive); in assay [11] it was -0.203; in assay [12], 1.21 (inactive). Moreover, the z-score in assay [13] is -0.666 (inactive); in assay [15], 0.325 (inactive); in assay [16], 0.501 (inactive); in assay [17] it was -0.823 (inactive); in [18] it was -0.604 (inactive); in assay [19] it was -1.05. Besides, the composite z-score in assay [14] is -0.157 (inactive); in assay [20], 0.289.

`C=CCC(OC(C)=O)[C@@H]1[C@@H](N(Cc2ccc(-c3ccccc3)cc2)C(=O)Cc2ccc(OC)cc2)c2cc(OCCCO)ccc2N1C(=O)c1ccc2ccccc2n1` (stereo not given in full): the z-score in assay [1] was -0.072; in [2], 0.273; in [3], 0.978; in [4], 0.0474; in assay [5], -0.295; in assay [6] it was 2.56. Besides, the z-score in assay [7] is -0.269 (inactive); in assay [8], 0.651; in assay [9], 0.789; in assay [10] it was 0.902 (inactive); in assay [11], 0.0252; in [12], -0.594 (inactive). Besides, the z-score is 0.525 (inactive) in assay [13]; -0.24 (inactive) in assay [15]; -1.15 (inactive) in assay [16]; 1.29 (inactive) in assay [17]; 0.644 (inactive) in assay [18]; 1.07 in [19]. Further, the composite z-score in assay [14] is -0.574 (inactive); in assay [20] it was -0.266.

Take `O=C1O[C@H](c2ccccc2)[C@H](c2ccccc2)N2[C@H]1[C@@H](C(=O)O)[C@]1(C(=O)Nc3ccc(C#CC4(O)CCCCCC4)cc31)[C@H]2c1ccc(OCCO)cc1`: the z-score is 0.82 in assay [1]; 0.287 in assay [2]; 0.293 in assay [3]; -1.99 in [4]; -0.216 in [5]; -1.82 in assay [6]. Moreover, the z-score in assay [7] was -1.07 (inactive); in assay [8] it was -0.559; in assay [9], -0.683; in [10], -0.0693 (inactive); in assay [11], 0.246; in assay [12], -0.495 (inactive). Moreover, the z-score was -0.249 (inactive) in [13]; 1.07 (inactive) in [15]; 2.12 (inactive) in assay [16]; -0.184 (inactive) in assay [17]; -0.151 (inactive) in [18]; -0.317 in [19]. In addition, the composite z-score in [14] is -4.61 (inactive); in assay [20], -0.0181.
